The results in this text go back to PubChem BioAssay.

Experiment [1] in a line: liver-stage malaria parasite growth inhibition, primary screen, cell-based, HepG2, luciferase luminescence, HepG2 viability (AID 624349).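 Note: 100% = mean of DMSO negative control wells on the same plate.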 Conditions: P. berghei liver stage in HepG2, luciferase luminescence, concentration not given here; parasite load remaining: stronger effect = lower value; viability: measured here: HepG2 viability without parasites.
The nature of experiment [2]: stimulators of nuclear beta-catenin in C2C12, primary screen, imaging, WNT3A-conditioned medium, mouse C2C12, NPC library (AID 1117326; in the data active = nuclear beta-catenin stimulation mostly above about 4.2%, no sharp cut-off; inactive = mostly below about 10%). Conditions: stronger effect = higher value.
Experiment [3] in a line: stimulators of insulin release from INS-1E, primary screen, cell-based, 5 mM glucose, NPC library (AID 1117329;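 active = compound raises insulin release from rat beta cells at 5 mM glucose, no numeric limit stated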). Conditions: rat INS-1E insulin secretion, at 10 µM, stronger effect = higher value.
A short description of experiment [4]: growth inhibition of GSK3B-pretreated HCT116 cells – cell-based, CellTiter-Glo, 0.2 to 20 µM (AID 1117336;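 active = compounds lowering colon cancer cell viability after pretreatment blocking the GSK3B kinase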). The settings on record: HCT116 viability after GSK3B inhibitor, at 20 µM, stronger effect = higher value. Background: In ATP-based viability assays light output follows the ATP content of the culture.
A short description of experiment [5]: inhibition of endothelial tube formation, primary screen, imaging, VEGF stimulated, CD31 staining, tube area, NPC library (AID 1117340;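 active = compound that reduces growth-factor-driven endothelial tube area in a mixed cell culture, no cutoff stated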). Conditions: VEGF-stimulated ADSC/ECFC co-culture, at 10 µM, stronger effect = higher value.
The nature of experiment [6]: glucagon-like peptide 1 release enhancers, primary assay, NCI-H716 cell line, NPC library (AID 1117341;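 active = compound raises GLP1 secretion from the human gut endocrine cells, with no numeric limit stated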). Conditions: NCI-H716 cells, at 10 µM, stronger effect = higher value.
The nature of experiment [7]: HCT116 colon cancer cell growth inhibition, primary screen, CellTiter-Glo luminescence, NPC library (AID 1117342;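 active = compounds that lower survival of HCT116 colon cancer cells in the luminescence readout, no numeric limit stated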). Conditions: at 20 µM (top of the series).
Experiment [8] can be described thus: CellTiter-Glo luminescent readout of SW480 viability loss, NPC library primary (AID 1117343;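 active = compounds that lower viability of the colon cancer cells in the luminescence readout, with no numeric limit stated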). The settings on record: CellTiter-Glo luminescence; at 20 µM (top of the series).
Experiment [9] is described as follows: decreased DLD-1 cellular survival, CellTiter-Glo luminescent readout, NPC compound collection, primary HTS (AID 1117346;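 active = compounds that lower survival of DLD-1 colon cancer cells in the luminescence readout, no cutoff given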). The settings on record: DLD-1 viability, CellTiter-Glo luminescence; at 20 µM (top of the series).
Experiment [10] addresses 6-phosphogluconate dehydrogenase, decarboxylating (Homo sapiens) (UniProt P52209). The experiment in a line: 6PGD enzyme inhibitors, primary screen, biochemical, human, recombinant enzyme, NADPH absorbance (AID 1159550;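 active = at least 20% inhibition of 6-phosphogluconate dehydrogenase activity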). The settings on record: recombinant 6PGD, NADPH absorbance 341 nm; at 10 µM; stronger effect = higher value.

SMILES strings stand for the structures. Several values for one entry are separate records, joined by “and”; a condition that tells them apart may be missing. Identical values can stand only once. Activity calls are given as the source filed them. Cut-off read from the data, not from the text of the source, unless noted: active = parasite load remaining mostly below about 12% (no sharp cut-off); inactive = mostly above about 10%.

Sequence of 6-phosphogluconate dehydrogenase, decarboxylating (Homo sapiens) (P52209 whole entry, looked up): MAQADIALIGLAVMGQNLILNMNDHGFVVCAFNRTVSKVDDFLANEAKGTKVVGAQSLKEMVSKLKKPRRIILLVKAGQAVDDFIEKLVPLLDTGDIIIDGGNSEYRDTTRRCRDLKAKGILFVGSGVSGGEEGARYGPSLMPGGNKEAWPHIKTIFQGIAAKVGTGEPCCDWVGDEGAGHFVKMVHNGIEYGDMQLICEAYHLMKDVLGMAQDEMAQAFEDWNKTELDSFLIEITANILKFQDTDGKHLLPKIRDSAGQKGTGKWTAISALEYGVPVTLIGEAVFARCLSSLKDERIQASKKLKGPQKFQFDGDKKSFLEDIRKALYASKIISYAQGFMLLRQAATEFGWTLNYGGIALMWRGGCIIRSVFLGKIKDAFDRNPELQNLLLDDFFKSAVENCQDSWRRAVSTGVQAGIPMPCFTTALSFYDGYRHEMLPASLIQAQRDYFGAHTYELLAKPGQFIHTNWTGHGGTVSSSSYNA

`N[C@@H](CCC(=O)N[C@@H](CS)C(=O)NCC(=O)O)C(=O)O`: the parasite load remaining in [1] is 31.4% (inactive). The viability (as a rule, a read-out of living cells in per cent, often relative to untreated cells) in [1] is 68.2%. The nuclear beta-catenin stimulation was -1% (inactive) in [2] (at 10 µM) and 4% in [2] (stimulation, at 2 µM). Further, the insulin secretion stimulation in experiment [3] was -0.3% (inactive). The viability decrease in experiment [4] is -46.1% (inactive). Moreover, the tube area decrease in [5] is 16.9% (inactive). Further, the GLP1 secretion stimulation in [6] is -3.8% (inactive). In addition, the inhibition of viability in experiment [7] is 5.53% (inactive). The viability decrease (inhibition) in experiment [8] is 8.1% (inactive); in experiment [9], -4.3% (inactive). Besides, the inhibition – broadly, the drop in the measured response relative to a control, in per cent – in experiment [10] was 0.532% (inactive).

Regarding `CCCCC1(COC(=O)CCC(=O)O)C(=O)N(c2ccccc2)N(c2ccccc2)C1=O`, the parasite load remaining in [1] is 87.9% (inactive). Moreover, the viability in experiment [1] stood at 101%. Besides, the nuclear beta-catenin stimulation in experiment [2] (at 10 µM) was 6.3% (inactive); in experiment [2] (stimulation, at 2 µM), 4.7%. Besides, the insulin secretion stimulation in [3] is 2.3% (inactive). The viability decrease in experiment [4] is 10.8% (inactive). In addition, the tube area decrease in experiment [5] is -1.7% (inactive). Further, in experiment [6], the GLP1 secretion stimulation is -1.7% (inactive). Also, in experiment [7], the inhibition of viability was 0.4% (inactive). The viability decrease (inhibition) was -17.1% (inactive) in experiment [8] and 9.4% (inactive) in experiment [9]. For the same compound, the inhibition in experiment [10] was -3.37% (inactive).

For `CCCCC(CC)CN=C(N)NC(N)=NCCCCCCN=C(N)NC(N)=NCC(CC)CCCC` (centres undefined), the parasite load remaining in [1] was -0.04% (inactive) and -6.78% (inactive). Besides, in [1], the viability is 41.3% and 33.2%. Moreover, the nuclear beta-catenin stimulation in [2] (at 10 µM) was -3.7% (inactive); in experiment [2] (stimulation, at 2 µM), -1.8%. For the same compound, the insulin secretion stimulation in experiment [3] was 22.3% (active). The viability decrease in [4] is 99.1% (active). Also, the tube area decrease in experiment [5] was 108% (active). Also, in experiment [6], the GLP1 secretion stimulation was 0% (inactive). Moreover, the inhibition of viability in experiment [7] is 99.6% (active). The viability decrease (inhibition) was 97% (active) in experiment [8] and 102% (active) in experiment [9]. In experiment [10], the inhibition was -3.86% (inactive).

For `CC1CC(OC(=O)C(O)c2ccccc2)CC(C)(C)N1C` (centres undefined), in [1], the parasite load remaining is 101% (inactive). The viability in experiment [1] worked out at 101%. Moreover, the nuclear beta-catenin stimulation in experiment [2] (at 10 µM) is -1.4% (inactive); in experiment [2] (stimulation, at 2 µM), -0.1%. The insulin secretion stimulation in experiment [3] was 2.7% (inactive). The viability decrease in experiment [4] was 3.6% (inactive). For the same compound, the tube area decrease in experiment [5] was 10.4% (inactive). Further, the GLP1 secretion stimulation in [6] was 2.1% (inactive). In experiment [7], the inhibition of viability is 9.83% (inactive). Besides, the viability decrease (inhibition) is 17.1% (inactive) in experiment [8] and 0.1% (inactive) in experiment [9]. In experiment [10], the inhibition is -25.4% (inactive).

For the compound `Cc1ccc(C(=O)C(C)CN2CCCCC2)cc1` (centres undefined), the parasite load remaining in experiment [1] was 97.6% (inactive). The viability in [1] came out at 70.5%. In addition, the nuclear beta-catenin stimulation in experiment [2] (at 10 µM) is 1.5% (inactive); in [2] (stimulation, at 2 µM), 4.3%. The insulin secretion stimulation in [3] was 0.3% (inactive). The viability decrease in [4] was -13.7% (inactive). Moreover, in [5], the tube area decrease is -6.9% (inactive). Also, the GLP1 secretion stimulation in experiment [6] is 4.8% (inactive). Besides, the inhibition of viability in [7] is 0.13% (inactive). Moreover, the viability decrease (inhibition) in experiment [8] is 2.3% (inactive); in experiment [9], -3.8% (inactive). In addition, in experiment [10], the inhibition was 7.71% (inactive).

Turning to `CCCCCCCCCCCCCCCCOP(=O)([O-])OCC[N+](C)(C)C`, the parasite load remaining in experiment [1] was 146% (inactive) and 43% (inactive). Further, the viability in experiment [1] was 78.6% and 106%. Moreover, the nuclear beta-catenin stimulation was -0.6% (inactive) in experiment [2] (at 10 µM) and 1.9% in [2] (stimulation, at 2 µM). The insulin secretion stimulation in [3] is 0% (inactive). Moreover, the viability decrease in [4] was 100% (active). In addition, in experiment [5], the tube area decrease is 12.2% (inactive). In addition, the GLP1 secretion stimulation in [6] is 2.7% (inactive). For the same compound, in experiment [7], the inhibition of viability is 100% (active). Moreover, the viability decrease (inhibition) in [8] is 120% (active); in [9], 103% (active). Further, the inhibition in experiment [10] was 17% (inactive).

Turning to `CC(=O)OCC(=O)[C@@]1(O)[C@H](C)C[C@H]2[C@@H]3CCC4=CC(=O)C=C[C@]4(C)[C@@]3(F)[C@@H](O)C[C@@]21C`, the parasite load remaining in [1] is 64% (inactive) and 76.2% (inactive). For the same compound, in experiment [1], the viability was 116% and 94.5%. The nuclear beta-catenin stimulation in experiment [2] (at 10 µM) was -1.1% (inactive); in experiment [2] (stimulation, at 2 µM) it was -2.1%. In experiment [3], the insulin secretion stimulation was 0.55% (inactive). Moreover, the viability decrease in [4] was 10.3% (inactive). Besides, in experiment [5], the tube area decrease was -13.1% (inactive). For the same compound, the GLP1 secretion stimulation in [6] is 4% (inactive). The inhibition of viability in experiment [7] is 7.2% (inactive). For the same compound, the viability decrease (inhibition) is 32.2% (inactive) in [8] and -4.9% (inactive) in [9]. Further, the inhibition in experiment [10] is -7.66% (inactive).
